Measured values reported in PMC12136788.
Whole data set: some 24,000 sequences, median “enrichment r” near 0.99, cut for the highest 2% near 3.7. Shown is part of a subset that was picked to be rich in the highest values.

T1: UNK ZnF1-3 (human, UniProt Q9C0B0 31-174)
T1 sequence: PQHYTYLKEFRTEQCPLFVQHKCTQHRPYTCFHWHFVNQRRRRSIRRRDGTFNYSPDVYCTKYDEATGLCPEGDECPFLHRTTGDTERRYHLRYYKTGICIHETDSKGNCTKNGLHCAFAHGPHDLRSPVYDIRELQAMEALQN

B1: chr7:54825262:54825263:-_ENSG00000132432_ENST00000352861|hu_hu|hu_hu_hu_mus_False|48_58 (ssRNA)
RNA: GGGAGUUCUACAGUCCGACGAUCCUGCCGGCUGGGCUCCACAAACUGCAUUACCUGAUCCAUGUUUGUUGGAUGGCACACCUAAAAUGCCAGGGACCGUAGCUCAGGAGAGAACCGAGCCCAACGGAACCGGAAGCUGGCAACCAACAGAGGAUUGAGCAUCA
B2: chr2:48026839:48026840:+_ENSG00000116062_ENST00000540021|hu_hu|hu_hu_hu_mus_False|1_48 (ssRNA)
RNA: GGGAGUUCUACAGUCCGACGAUCAUAGUGAGCCACUAGCGUCCUAAAUCUGGAACAGUGGCGGUCAUCCGAAAACUGGCCGAUGAAAAACUUUCCCAGUGAAGUGUCCACAAAGCAAACACCAUACACACGAGUGUGGCCAGACAACAGAGGAUUGAGCAUCA
B3: 58873449_58873569_2464_3pUTR_ENSMUSG00000025092_ENSMUST00000066285|mouse|control|control (ssRNA)
RNA: GGGAGUUCUACAGUCCGACGAUCAUCCAAGAUCAUUUUAAAAGACCUCCAAUGAAUGUUUCCCCCACCCUACCCUGCCCCCGGCACAGAGUGGGCGUCCUAAGCCUUCCCUUUCAGAGCCCUCUUCCAAGCAGGCUGCACCCACAACAGAGGAUUGAGCAUCA
B4: 243667512_243667632_2619_3pUTR_ENSG00000117020_ENST00000366539|human|control|control (ssRNA)
RNA: GGGAGUUCUACAGUCCGACGAUCUUCUCAUCACUAAAAAAUAAAUACUACUGCAAUAUAAACAAAAUCAUAAAAGGACAUUCAAAGUUUCAACAUCUGAGAAAAAGCUAAUUCACGUAGAACUGAAAGUAAAAAAUUAAAUAACAACAGAGGAUUGAGCAUCA
B5: 133975328_133975448_5492_3pUTR_ENSG00000205060_ENST00000378509|human|control|control (ssRNA)
RNA: GGGAGUUCUACAGUCCGACGAUCUCUCCCAUUCCAGCUUGGUACACACUGAACACAUUUGAGGCUUAUGACUGGUUCUUUUACUUACAAAUAUUGUUUAGACACAUUUUCAAAUGUCACACCAAUCAAUAAUAAUAAGGAAUGCAACAGAGGAUUGAGCAUCA
B6: chr11:21040623:21040624:+_ENSMUSG00000020134_ENSMUST00000093290|mus_mus|motif|central (ssRNA)
RNA: GGGAGUUCUACAGUCCGACGAUCAAUGUGCACGGUGCUAGGCUUCACCCCAUUUGCCUUAGGUCUUUUAAACAAAGCAAACCGGCUUUUCCUCCUUCCUCUAUCACCGUUUGGGAGAGAUCCAUUAUAUCCUAAGACAAUGAGCAACAGAGGAUUGAGCAUCA
B7: chr8:42881778:42881779:+_ENSG00000168172_ENST00000307602|hu_hu|FALSE|FALSE (ssRNA)
RNA: GGGAGUUCUACAGUCCGACGAUCCUGAAGUUAGGGGCAAUCUGCAGGUUUGUGUUUCAGGAGGCAGGCAAACCAAAGGUAAGAACAUCUUCUGAUUAACUGUAAGAUGGGAUAAUUUUUAUGAAUACAACUUCAGAAAGCAUCCAACAGAGGAUUGAGCAUCA
B8: chr10:115881139:115881140:-_ENSG00000165813_ENST00000369287|hu_hu|FALSE|FALSE (ssRNA)
RNA: GGGAGUUCUACAGUCCGACGAUCAUAAAAAUAUUUUCACCAGGGUAGCAUAUAUAACAACAUUUACAUUAUUAAGGAUUCUAUUUUUUUCUUUUACUGAUAAAUCUUGGUUUAAAUUUGCAUGUAACAAUUUUUAGAAAAUAACAACAGAGGAUUGAGCAUCA
B9: 62642993_62643113_3073_3pUTR_ENSMUSG00000032244_ENSMUST00000034775|mouse|control|control (ssRNA)
RNA: GGGAGUUCUACAGUCCGACGAUCCAUAUGUGUCCUCAUUCCUUUUCAUCUUACACCUAAUUAGGGAGACACCAAUGCCCUAUGGAAAGGCAGUUUCCAAUUUUUAAAGAUACAACACACAAGGACAGGGCUAGAAAAGGACGACAACAGAGGAUUGAGCAUCA
B10: chr5:135513207:135513208:+_ENSG00000113658_ENST00000545279|hu_hu|FALSE|FALSE (ssRNA)
RNA: GGGAGUUCUACAGUCCGACGAUCAAUGUAAGCUCACAGUAUCUGUACUCAAAGUUUCUCUAAAAUUAAAACAAGUCCACUAACAAUAUAAUUGAAAAGAAUACUUCUGCAUUAUGAAACAGAAGAUAUGGGGUUCAGAGGGGACAACAGAGGAUUGAGCAUCA
B11: 120959283_120959403_3001_3pUTR_ENSG00000154114_ENST00000422003|human|control|control (ssRNA)
RNA: GGGAGUUCUACAGUCCGACGAUCUGAAGAAUUUACAAGUCACCUAAAAAUUUCAUAAAAAAAUUAAAUUUGUAGGAGGGGUAGAAUUAUGUAACAAAGGUCAAAAGGUCAAAUGCAAUCAGAUAAUAACUGCAUUCUUUGAAACAACAGAGGAUUGAGCAUCA
B12: chr1:109605286:109605287:-_ENSG00000197780_ENST00000461096|hu_mus|hu_hu_hu_mus_True|88_108 (ssRNA)
RNA: GGGAGUUCUACAGUCCGACGAUCAAGAACAAUAACAACAUUCAGUAUACUUAAAUCAUGCAAUUAUCCUUAUUAUAAGCUAAGCAGAAUAAUAAUUUAAUACCGUAAGUGAACUACACACAAAGCCUGAACCGCGAAAAUGGUCAACAGAGGAUUGAGCAUCA

The binders below were run against T1, UNK ZnF1-3 (assay: nsRBNS (natural sequence RNA bind-n-seq); RBNS binding buffer (assumed for nsRBNS): 25 mM Tris pH 7.5, 150 mM KCl, 3 mM MgCl2, 0.01% Triton X-100, 500 ug/ml BSA, 20 U/ml SUPERase-In, 4 C; UNK is unkempt and MSI1 is Musashi-1; names of the RNAs are library labels; protein concentration not given here; high values mean tight binding).

Binder	binding signal [enrichment R]
B1	1.16
B2	1.03
B3	5.4
B4	5.18
B5	1.3
B6	0.75
B7	3.56
B8	3.75
B9	1.66
B10	1.67
B11	4.1
B12	0.813
